# Results reported in the supplement of paper PMC8728848.
# This is one part of a sample in which the strongest signals are shown more often than they occur.
# Columns and labels:
# Test in all cases: glycan array binding signal (z-score within array); higher = stronger binding
# Conditions in all cases: glycan notation: IUPAC condensed, linker removed
# [1] = target: Fuc(a1-2)Gal(b1-3)GlcNAc
# How it was run: (§1)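 From the Consortium for Functional Glycomics database, 3228 arrays were curated, keeping only those whose protein sequence was available. Binding is given as a within-array Z-score averaged across arrays sharing a protein sequence and across linkers. Negative Z-scores can be read as non-binding.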
# [2] = target: Fuc(a1-2)Gal(b1-3)GlcNAc(b1-2)Man(a1-3)[Fuc(a1-2)Gal(b1-3)GlcNAc(b1-2)Man(a1-6)]Man(b1-4)GlcNAc(b1-4)GlcNAc
# How it was run: as §1
# [3] = target: Fuc(a1-2)Gal(b1-3)GlcNAc(b1-3)Gal(b1-4)Glc
# How it was run: as §1
# [4] = target: Fuc(a1-2)Gal(b1-3)GlcNAc(b1-3)[Gal(b1-4)GlcNAc(b1-6)]Gal(b1-4)Glc
# How it was run: as §1
# [5] = target: Fuc(a1-2)Gal(b1-3)GlcNAc(b1-3)[Neu5Ac(a2-6)Gal(b1-4)GlcNAc(b1-6)]Gal(b1-4)Glc
# How it was run: as §1
# [6] = target: Fuc(a1-2)Gal(b1-4)GlcNAc(b1-2)[Fuc(a1-2)Gal(b1-4)GlcNAc(b1-4)]Man(a1-3)[Fuc(a1-2)Gal(b1-4)GlcNAc(b1-2)Man(a1-6)]Man(b1-4)GlcNAc(b1-4)GlcNAc
# How it was run: as §1
# [7] = target: Fuc(a1-2)Gal(b1-4)GlcNAc(b1-3)Gal(b1-4)GlcNAc(b1-3)Gal(b1-4)GlcNAc
# How it was run: as §1
# [8] = target: Fuc(a1-2)[Gal(a1-3)]Gal(b1-3)GlcNAc
# How it was run: as §1
# [9] = target: Fuc(a1-2)[Gal(a1-3)]Gal(b1-3)GlcNAc(b1-6)GalNAc
# How it was run: as §1
# [10] = target: Fuc(a1-2)[GalNAc(a1-3)]Gal(b1-3)GlcNAc(b1-6)GalNAc
# How it was run: as §1
# [11] = target: Fuc(a1-2)[GalNAc(a1-3)]Gal(b1-4)[Fuc(a1-3)]GlcNAc(b1-3)GalNAc
# How it was run: as §1
# [12] = target: Gal(a1-4)Gal(b1-4)GlcNAc
# How it was run: as §1
# [13] = target: Gal(b1-3)GlcNAc(a1-3)Gal(b1-4)GlcNAc
# How it was run: as §1
# [14] = target: Gal(b1-3)GlcNAc(b1-3)Gal(b1-4)GlcNAc(b1-3)Gal(b1-4)GlcNAc(b1-2)[Gal(b1-3)GlcNAc(b1-3)Gal(b1-4)GlcNAc(b1-3)Gal(b1-4)GlcNAc(b1-6)]Man(a1-6)[Gal(b1-3)GlcNAc(b1-3)Gal(b1-4)GlcNAc(b1-3)Gal(b1-4)GlcNAc(b1-2)Man(a1-3)]Man(b1-4)GlcNAc(b1-4)[Fuc(a1-6)]GlcNAc
# How it was run: as §1
# [15] = target: Gal(b1-3)GlcNAc(b1-3)Gal(b1-4)GlcNAc(b1-6)[Gal(b1-3)GlcNAc(b1-3)]Gal(b1-4)Glc
# How it was run: as §1
# [16] = target: Gal(b1-3)[Fuc(a1-4)]GlcNAc(b1-3)Gal(b1-4)GlcNAc
# How it was run: as §1
# [17] = target: Gal(b1-4)GlcNAc(b1-2)[Gal(b1-4)GlcNAc(b1-4)]Man(a1-3)[GlcNAc(b1-4)][Gal(b1-4)GlcNAc(b1-2)Man(a1-6)]Man(b1-4)GlcNAc(b1-4)GlcNAc
# How it was run: as §1
# [18] = target: Gal(b1-4)GlcNAc(b1-2)[Gal(b1-4)GlcNAc(b1-6)]Man(a1-6)[Gal(b1-4)GlcNAc(b1-2)Man(a1-3)]Man(b1-4)GlcNAc(b1-4)[Fuc(a1-6)]GlcNAc
# How it was run: as §1
# [19] = target: Gal(b1-4)GlcNAc(b1-3)Gal(b1-4)GlcNAc(b1-3)Gal(b1-4)GlcNAc
# How it was run: as §1
# [20] = target: Gal(b1-4)GlcNAc(b1-3)Gal(b1-4)GlcNAc(b1-3)Gal(b1-4)GlcNAc(b1-3)Gal(b1-4)GlcNAc(b1-3)Gal(b1-4)GlcNAc(b1-2)[Gal(b1-4)GlcNAc(b1-3)Gal(b1-4)GlcNAc(b1-3)Gal(b1-4)GlcNAc(b1-3)Gal(b1-4)GlcNAc(b1-3)Gal(b1-4)GlcNAc(b1-6)]Man(a1-6)[Gal(b1-4)GlcNAc(b1-3)Gal(b1-4)GlcNAc(b1-3)Gal(b1-4)GlcNAc(b1-3)Gal(b1-4)GlcNAc(b1-3)Gal(b1-4)GlcNAc(b1-2)Man(a1-3)]Man(b1-4)GlcNAc(b1-4)[Fuc(a1-6)]GlcNAc
# How it was run: as §1
# [21] = target: Gal3S(b1-3)GalNAc
# How it was run: as §1
# [22] = target: GalNAc(a1-3)GalNAc(b1-3)Gal(a1-4)Gal(b1-4)Glc
# How it was run: as §1
# [23] = target: GlcA3S(b1-3)Gal(b1-4)GlcNAc(b1-3)Gal(b1-4)Glc
# How it was run: as §1
# [24] = target: GlcNAc(b1-2)[GlcNAc(b1-4)]Man(a1-3)[GlcNAc(b1-4)][GlcNAc(b1-2)Man(a1-6)]Man(b1-4)GlcNAc(b1-4)GlcNAc
# How it was run: as §1
# [25] = target: GlcNAc(b1-3)Gal(b1-4)GlcNAc(b1-3)Gal(b1-4)GlcNAc(b1-3)GalNAc
# How it was run: as §1
# [26] = target: GlcNAc(b1-3)[GlcNAc(b1-6)]GalNAc
# How it was run: as §1
# [27] = target: Kdn(a2-3)Gal(b1-4)Glc
# How it was run: as §1
# [28] = target: Man(a1-2)Man(a1-3)Man
# How it was run: as §1
# [29] = target: Man(a1-3)[Man(a1-6)]Man(a1-6)[Man(a1-3)]Man
# How it was run: as §1
# [30] = target: Man(b1-4)GlcNAc
# How it was run: as §1
binder,measurement,setting,value
"FliC (Pseudomonas aeruginosa), P72151 (protein) MALTVNTNIASLNTQRNLNASSNDLNTSLQRLTTGYRINSAKDDAAGLQISNRLSNQISGLNVATRNANDGISLAQTAEGALQQSTNILQRIRDLALQSANGSNSDADRAALQKEVAAQQAELTRISDTTTFGGRKLLDGSFGTTSFQVGSNAYETIDISLQNASASAIGSYQVGSNGAGTVASVAGTATASGIASGTVNLVGGGQVKNIAIAAGDSAKAIAEKMDGAIPNLSARARTVFTADVSGVTGGSLNFDVTVGSNTVSLAGVTSTQDLADQLNSNSSKLGITASINDKGVLTITSATGENVKFGAQTGTATAGQVAVKVQGSDGKFEAAAKNVVAAGTAATTTIVTGYVQLNSPTAYSVSGTGTQASQVFGNASAAQKSSVASVDISTADGAQNAIAVVDNALAAIDAQRADLGAVQNRFKNTIDNLTNISENATNARSRIKDTDFAAETAALSKNQVLQQAGTAILAQANQLPQAVLSLLR",glycan array binding signal (z-score),[1],-0.166
same,glycan array binding signal (z-score),[2],-0.133
same,glycan array binding signal (z-score),[3],-0.154
same,glycan array binding signal (z-score),[4],-0.067
same,glycan array binding signal (z-score),[5],2.82
same,glycan array binding signal (z-score),[6],-0.117
same,glycan array binding signal (z-score),[7],-0.151
same,glycan array binding signal (z-score),[8],-0.118
same,glycan array binding signal (z-score),[9],0.094
same,glycan array binding signal (z-score),[10],2.71
same,glycan array binding signal (z-score),[11],-0.134
same,glycan array binding signal (z-score),[12],0.061
same,glycan array binding signal (z-score),[13],-0.119
same,glycan array binding signal (z-score),[14],2.32
same,glycan array binding signal (z-score),[15],-0.165
same,glycan array binding signal (z-score),[16],-0.193
same,glycan array binding signal (z-score),[17],-0.178
same,glycan array binding signal (z-score),[18],1.27
same,glycan array binding signal (z-score),[19],-0.189
same,glycan array binding signal (z-score),[20],3.23
same,glycan array binding signal (z-score),[21],-0.09
same,glycan array binding signal (z-score),[22],-0.183
same,glycan array binding signal (z-score),[23],-0.191
same,glycan array binding signal (z-score),[24],1.69
same,glycan array binding signal (z-score),[25],-0.143
same,glycan array binding signal (z-score),[26],-0.16
same,glycan array binding signal (z-score),[27],-0.115
same,glycan array binding signal (z-score),[28],-0.16
same,glycan array binding signal (z-score),[29],-0.152
same,glycan array binding signal (z-score),[30],-0.177
